An excerpt weighted towards active compounds, which were near 10% of everything screened.
bCat KO growth = beta-catenin-lacking colon tumor cell growth suppression; AID 818; HCT116 beta-catenin knockout viability, CellTiter-Glo, 60 h; stronger effect = lower value; viability, % at 10 µM; 140,000 tested, 1.5% active;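 active means viability at or under a set limit, the compound median less 4 SD, cut at about 6% in these data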
HCT116 PTEN-null = suppresses growth of cells with PTEN deletion. viability, % at 10 µM. HCT116 PTEN-null viability, CellTiter-Glo, 60 h; stronger effect = lower value. AID 827. 140,000 tested, 1.2% active;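 active means viability at or below a set limit, 4 SD under the median of all tested compounds, cut at about 3.7% in these data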;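 further: PTEN knockout HCT116 line with beta catenin targeted HCT116 as companion control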
p97 inhibitor = human p97 ATPase inhibition. inhibition, % at 8 µM. recombinant p97 ATPase, Kinase-Glo ATP luminescence, 3 h. 220,000 tested, 0.42% active; in the data active means inhibition above about 15%
L major viab = Leishmania major promastigote growth inhibition; inhibition, % at 10 µM; 200,000 tested, 9% active; AID 1063; Leishmania major promastigotes, resazurin fluorescence viability; in the data active means inhibition above about 50%;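 further: promastigotes grown with compound for 44 hours at 28 °C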
ROMK mod = human ROMK K+ channel modulation, primary screen. Tet-inducible ROMK, thallium flux fluorescence; actives lie on both sides. AID 1918. B-score at 10 µM. 130,000 tested, 2% active. P48048;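 active means signal ratio slope over the read window, or its plate-corrected B-score, at least 3 SD from the plate mean, either direction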;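 further: B-score of the F/F0 ratio slope over 7 to 12 s after thallium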
Insulin prom inh = TRM-6 insulin promoter activity inhibition. TRM-6 cells (human fetal islet line), insulin promoter-eGFP reporter, imaging; reporter expression induced with tamoxifen. inhibition, % at 2 µM. 130,000 tested, 0.9% active. AID 1273;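 active means inhibition above the mean plus 3 SD, with well images judged a real hit on visual review, cut at about 60% in these data, passing the limit was not always enough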
Of the large screens only hits and unclear results are named; the others gave an inactive call.

O=C(c1ccc(COc2ccccc2Cl)o1)N1CCN(Cc2ccc3c(c2)OCO3)CC1	L major viab 90
COCCNC(=O)/C(C#N)=C/c1ccc(C)o1	none (no result: bCat KO growth, HCT116 PTEN-null, ROMK mod, Insulin prom inh)
Cc1cc(NC(=O)CC2(CC(=O)O)CCCC2)n(C)n1	none (no result: bCat KO growth, HCT116 PTEN-null, L major viab, Insulin prom inh)
CC1CCCN(CCC(=O)c2ccc(Br)cc2)C1 (stereo unspecified)	L major viab 96.0 (no result: ROMK mod)
CSc1nn2c(C(F)(F)F)cc(C(F)(F)F)nc2c1C(N)=O	none (no result: bCat KO growth, HCT116 PTEN-null, L major viab, ROMK mod, Insulin prom inh)
CC(C)c1ccc(/C=C/C(=O)NC2CCCCC2)cc1	none (no result: ROMK mod)
COC(=O)c1ccc(NC(=O)Cn2c(-c3nonc3N)nc3ccccc32)cc1	none (no result: bCat KO growth, HCT116 PTEN-null)
CC(OC(=O)c1ccccc1Nc1ccc(SC(F)F)cc1)C(N)=O (stereo unspecified)	L major viab 55
O=C(CCS(=O)(=O)c1ccccc1)Nc1nc(-c2cccs2)cs1	L major viab 50
CCC(NC(=O)c1ccccc1NC(=O)c1ccccc1)C(=O)O (stereo unspecified)	L major viab 64.6 (no result: Insulin prom inh)
CCOC(=O)c1c(-c2ccccc2)cn2c(C)cc(C)nc12	none (no result: bCat KO growth, HCT116 PTEN-null, Insulin prom inh)
Cc1cccc(C(=O)CC(=O)c2cc(Cl)ccc2O)c1	L major viab 99
COc1cc(OC)nc(Oc2cc(/C=N/O)ccc2OC)n1	none (no result: bCat KO growth, HCT116 PTEN-null, Insulin prom inh)
COC(=O)COc1cccc(NC(=O)c2cccs2)c1	L major viab 61
CC(C)CCNC(=O)C(c1ccco1)N(Cc1ccccc1)C(=O)c1snc(C(N)=O)c1N (stereo unspecified)	none (no result: ROMK mod)
Cc1c(CN(C)C(=O)/C=C/c2ccc([N+](=O)[O-])cc2)cnn1C	none (no result: ROMK mod, Insulin prom inh)
O=C(NCC1CCCO1)C(c1cccs1)N(C(=O)c1ccc(-c2ccccc2)[nH]1)C1CCCC1 (stereo unspecified)	L major viab 92.2 (no result: ROMK mod)
COc1cccc(NC(=S)N2CCCC2)c1	L major viab 76
CCN1CCN(CCNC(=O)c2ccc(/C=C3/Sc4ccccc4N(Cc4cccc(Cl)c4)C3=O)cc2)CC1	L major viab 101 (no result: bCat KO growth, HCT116 PTEN-null, Insulin prom inh)
COc1cc(/C=N/n2cnnc2-n2nc(C)cc2C)cc([N+](=O)[O-])c1O	none (no result: bCat KO growth, HCT116 PTEN-null, L major viab, Insulin prom inh)
CCN(CC)S(=O)(=O)c1ccc2c(c1)nc(CCC(=O)Nc1ccccc1Cc1ccccc1)n2CC	L major viab 86
COc1ccc([N+](=O)[O-])cc1NC(=O)COC(=O)c1ccccc1C(=O)c1ccccc1	L major viab 92
c1ccc(C2Oc3ccccc3C3CC(c4cccs4)=NN32)cc1 (stereo unspecified)	none (no result: ROMK mod, Insulin prom inh)
COc1cc(CNCCc2c[nH]c3ccccc23)ccc1OCc1ccc(F)cc1	bCat KO growth 1.5, HCT116 PTEN-null 2.0, L major viab 100.4
COc1cccc(/C=N/Nc2nc3ccccc3n3cnnc23)c1O	bCat KO growth 5.8, L major viab 76 (no result: ROMK mod, Insulin prom inh)
CCn1c2ccccc2c2cc(NC(=O)CSc3nnc(-c4cccc(OC)c4)n3N)ccc21	none (no result: ROMK mod)
COc1cccc(C2CC(c3cccs3)=NN2C(=S)Nc2ccccc2)c1OC (stereo unspecified)	L major viab 65 (no result: ROMK mod)
CCN(CC)C(=O)c1sc(NC(=O)Cc2ccc(OC)cc2)c(C#N)c1C	L major viab 85 (no result: ROMK mod)
Cc1cc(C)c2c(c1)NC(c1cc3c(cc1Br)OCO3)C1CC=CC21 (stereo unspecified)	none (no result: ROMK mod)
CC1CC(C)CN(CCOc2ccc(Cl)cc2Cl)C1 (stereo unspecified)	L major viab 97
Cc1cc(C)nc(SCc2nnc(SCC(N)=O)o2)n1	none (no result: bCat KO growth, HCT116 PTEN-null)
O=C(/C=C/c1ccc(Cl)cc1Cl)Nc1ccc(CN2CCOCC2)cc1	L major viab 70.0 (no result: ROMK mod, Insulin prom inh)
O=C(NC1CC2CCCC(C1)N2Cc1cccs1)c1ccc([N+](=O)[O-])cc1 (stereo unspecified)	none (no result: bCat KO growth, HCT116 PTEN-null, Insulin prom inh)
Cc1ccc(C)c(NC(=S)NC2CC3CCCC(C2)N3CC(C)C)c1 (stereo unspecified)	L major viab 65 (no result: ROMK mod)
CCCNC(=O)[C@H](Cc1c[nH]c2ccccc12)NC(=O)c1ccccc1Cl	none
CCNC(=S)Nc1cc(Cl)ccc1Oc1ccccc1	L major viab 67
Cc1cc(C)cc(NS(=O)(=O)c2ccc(NC(=S)Nc3ccccc3)cc2)c1	L major viab 81.8
CCOC(=O)c1ccc(NC(=S)NCCCN2CCCCC2)cc1	none (no result: ROMK mod)
COc1ccccc1C(=O)Nc1nc(-c2ccc(S(=O)(=O)N3CCOCC3)cc2)cs1	bCat KO growth 5.7
O=S1(=O)CCN2C=C(Cl)C=C(Cl)C2=N1	none (no result: bCat KO growth, HCT116 PTEN-null)
Oc1cc(Cc2ccccc2)cnc1CN1CCCCC1	none
CCN(C(=S)NC(=O)c1ccccc1Br)C1CCCCC1	ROMK mod 6.9
Nn1c(SCC(=O)Nc2cccc(S(N)(=O)=O)c2)nnc1C1CC1	none (no result: bCat KO growth, HCT116 PTEN-null)
CN1CCN(CCOc2ccc(Cl)c(Cl)c2)CC1	L major viab 98

Assay outcomes deposited in PubChem BioAssay by several laboratories.
